D1 PAM: human D1 dopamine receptor positive modulation. AID 504651. HEK293 TREx D1 cells, calcium flux, dopamine EC20 potentiation. potentiation, % at 10 µM. 360,000 compounds, 0.036% hits. P21728; in the data active means potentiation above about 30%; further: 0% is about no effect
D1 agonist: agonists of human D1 dopamine receptor. P21728. AID 504660. 360,000 compounds, 1% hits. HEK293 T-REx D1 cells, calcium flux, agonist mode. activation, % at 2 µM; in the data active means activation above about 30%; further: 0% is about no effect
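Inducible HEK293 T-REx D1 cells, force-coupled to calcium signalling, were plated at 4000 cells/well with tetracycline and held overnight at 30 C. After no-wash calcium dye loading, compound-evoked calcium rise over 180 s flagged agonists.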
D3 ag: agonists of human D3 dopamine receptor; P35462; D3R DiscoveRx beta-arrestin cells, luminescence, 90 min; max activation, %; 410,000 compounds, 0.58% hits; in the data active means max activation above about 30%; further: 0% is about no effect
Target sequence (P35462 whole entry, looked up): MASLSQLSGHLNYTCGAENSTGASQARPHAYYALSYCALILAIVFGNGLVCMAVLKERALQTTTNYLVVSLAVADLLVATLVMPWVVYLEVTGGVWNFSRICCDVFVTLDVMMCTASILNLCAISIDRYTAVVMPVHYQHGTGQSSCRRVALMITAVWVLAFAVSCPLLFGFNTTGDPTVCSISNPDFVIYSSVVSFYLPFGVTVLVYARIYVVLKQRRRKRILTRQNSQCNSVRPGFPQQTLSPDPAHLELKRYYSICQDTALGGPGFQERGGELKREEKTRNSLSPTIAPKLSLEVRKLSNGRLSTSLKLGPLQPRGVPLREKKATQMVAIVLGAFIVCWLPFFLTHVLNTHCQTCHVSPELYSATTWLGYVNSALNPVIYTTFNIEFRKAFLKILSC
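Cells at 1500/well, incubated overnight, then treated with pinned compounds (dopamine as control) for 90 min at 37 degrees C. DiscoveRx reagent added for 30 - 60 minutes at room temperature; luminescence read.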
D1 antagonist: antagonists of human D1 dopamine receptor | HEK293 TREx D1 cells, calcium flux, dopamine EC80; hits give low values | activity change, negative = inhibition, % at 10 µM | 360,000 compounds, 3.2% hits; in the data active means activity change below about -30%; further: on the % scale 0 is the no-effect control and ±100 the full control effect
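Tetracycline-induced HEK293 T-REx cells with force-coupled D1 receptor were loaded with a no-wash calcium dye. Compound was added after a 10 s baseline and read kinetically for 180 s; EC80 dopamine was then added and calcium flux followed another 180 s.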
Chronic BCR inh: blocks chronic active B-cell receptor signaling. 340,000 compounds, 0.05% hits. ABC-DLBCL IkBa-CBG/CBR reporter, luminescence ratio, 4 h. Potency, µM (titrated, usually from 46.1 µM), for inactives: at the highest dose activity change, negative = inhibition, hits mostly inhibitors; active means well fitted inhibition curve with a large enough effect in the signal ratio, with a control signal flat, not every such curve was filed as active; inconclusive means small, poorly fitted or top-dose-only effect, or effect the other way, or a change in a side signal; the % refers to the signal ratio;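 further: potency means the concentration at half of the fitted maximal effect; plate controls were basal doxycycline-induced cells for no effect and cells given 10 µM MG132 for full effect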
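Concentration-response series (up to 46 uM) were applied to TMD8 dual-reporter cells for 4 h at 37C with doxycycline. Green/red ratio, after filter-overlap correction, defined %Activity; red signal alone was normalised to basal cells and zero luminescence.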
DRD3 antagonist: antagonists of human D3 dopamine receptor. P35462. max response, negative = inhibition, %. 360,000 compounds, 2.5% hits. D3R cells, DiscoveRx beta-arrestin luminescence, antagonist mode; hits give low values; in the data active means max response below about -50%; inconclusive means no clear call, values can overlap the other calls; further: on the % scale 0 is the no-effect control and ±100 the full control effect
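Cells expressing the human receptor were seeded at 1500 cells/well, incubated overnight at 37 degrees C in 5% CO2, then exposed to library compounds with dopamine controls for 90 minutes at 37 degrees C before luminescent detection.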
Numbers without * were called inactive; ? = inconclusive; . = not tested or not shown. Sampled rows, rich in hits. Any-hit rate of the full collection: about 6%.

SMILES	D1 PAM	D1 agonist	D3 ag	D1 antagonist	Chronic BCR inh	DRD3 antagonist
CCN(CC)CCOC(=O)C(C)(c1ccccc1)c1ccccc1	.	.	-17	.	.	.
COc1ccc(CN2CCCC(C(=O)c3cccc(Cl)c3)C2)cc1 (stereo not given)	-7	4	-19	-9	1%	-73*
c1ccc(CCN2CCC(N3CCN(c4ccccc4)CC3)CC2)cc1	-5	1	69*	1	2%	-24
CCCN(CC#CCOc1ccc(OC)cc1)CCC	-9	1	-9	-7	-14%	-52*
CCC1(CC)C(=O)N(Cc2ccccc2)C(=O)N(Cc2ccccc2)C1=O	-7	3	-20	-19	?	-27
CN1CCc2cc(O)cc3c2[C@H]1Cc1ccc(O)c(O)c1-3	.	.	-32	.	.	-84*
O=C1CC(N2CCC(n3c(=O)[nH]c4ccccc43)CC2)C(=O)N1Cc1ccccc1 (stereo not given)	-4	8	1	-12	-10%	-16
Cc1ccccc1OCc1n(CC(=O)OC2CC(C)CCC2C(C)C)c2ccccc2[n+]1C (stereo not given)	-5	11	-15	0	?	-14
COc1ccc(C[C@@H]2CN3C(=NC[C@@H]3Cc3ccc(O)cc3)N2C[C@H](C)NC(=O)CCC2CCCCC2)cc1	3	3	-43	-20	?	0
CC(Cc1ccccc1Sc1ccccc1O)N(C)C (stereo not given)	0	40*	-19	-38*	-3%	-26
CCCN1CCc2cc(O)cc3c2[C@H]1Cc1ccc(O)c(O)c1-3	.	.	23	.	.	?
O=C(CS(=O)C(c1ccccc1)c1ccccc1)NO (stereo not given)	.	.	9	.	.	.
CCOc1ccccc1N1C(=O)NC(=O)/C(=C/c2ccc3c4c(cccc24)CC3)C1=O	0	-1	1	7	-8%	-52*
O=C(c1cc(F)ccc1F)C1CCCN(Cc2ccc3nonc3c2)C1 (stereo not given)	6	0	-14	-31*	0%	-14
O=C(c1ccc2c(c1)OCO2)C1CCCN(Cc2ccc(F)c(F)c2)C1 (stereo not given)	-7	9	-9	-34*	3%	-52*
O=C(N[C@H]1N=C(c2ccccc2F)c2cccc3c2N(CC3)C1=O)c1cc2ccccc2[nH]1	.	.	-8	.	.	.
CC(C)NC(C)C(=O)c1ccc2ccccc2c1 (stereo not given)	-4	1	-4	-34*	21%	-9
CC(NCc1ccc(Cl)cc1Cl)C(O)c1ccccc1 (stereo not given)	-8	8	-33	5	?	-56*
Fc1ccccc1N1CCN(Cc2c(F)cccc2F)CC1	-1	0	-9	2	-1%	?
Cc1ccccc1-n1c(O)c(/C=C2/C(c3ccccc3)=Nc3ccccc32)c(=O)[nH]c1=O	-5	14	-3	-50*	?	-5
CCN(CC)CCCOC(=O)C(OC(C)C)(c1ccccc1)c1ccccc1	-5	22	-34	5	?	-101*
O=C(c1ccc(C(F)(F)F)cc1)C1CCCN(C2CCSCC2)C1 (stereo not given)	1	2	-18	-15	-2%	-57*
CCOP(=O)(OCC)c1cccc(O)c1	2	2	7	4	4%	3
O=c1n(Cl)c(=O)n(Cl)c(=O)n1Cl	.	.	-4	.	.	.
O=C(COc1ccc(Br)cc1)N1CCN(Cc2ccc3c(c2)OCO3)CC1	0	5	-13	-34*	1%	-29
SMILES	D1 PAM	D1 agonist	D3 ag	D1 antagonist	Chronic BCR inh	DRD3 antagonist
COc1ccc(CN2CCN(c3ccccc3)CC2)c(C)c1C	-8	-1	1	2	24%	-75*
C#CCN1CCN(c2ccc(F)cc2)CC1	-5	1	-9	9	2%	11
Cc1nc2ccccc2c(=O)n1-c1ccccc1Cl	.	.	8	.	.	.
Cc1c2ccncc2c(C)c2c1[nH]c1ccccc12	-2	33*	-6	-24	?	-13
COC(=O)C(Cl)C(=O)OC	.	.	4	.	.	.
Cc1ccsc1C(=O)C1CCCN(Cc2ccccc2O)C1 (stereo not given)	-8	0	-15	-12	-3%	-53*
O=[N+]([O-])/C(C(Cl)=C(Cl)Cl)=C(\Sc1ccccc1)N1CCCCC1	-2	1	1	-4	8%	-1
Cc1ccc(-n2c(O)c(/C=C3/C(c4ccccc4)=Nc4ccccc43)c(=O)[nH]c2=O)cc1	-1	0	-4	5	?	-2
COc1ccc(C[C@@H]2c3cc(O)c(OC)cc3CCN2C)cc1O	-11	0	-31	-88*	3%	-117*
C[C@H]1CC[C@]2(NC1)O[C@H]1C[C@H]3[C@@H]4CC[C@H]5C[C@@H](O[C@@H]6O[C@H](CO)[C@H](O[C@@H]7O[C@H](CO)[C@@H](O)[C@H](O[C@@H]8OC[C@@H](O)[C@H](O)[C@H]8O)[C@H]7O[C@@H]7O[C@H](CO)[C@@H](O)[C@H](O)[C@H]7O)[C@H](O)[C@H]6O)CC[C@]5(C)[C@H]4CC[C@]3(C)[C@H]1[C@@H]2C	.	.	-22	.	.	.
CC1(C)COC(Nc2cccc(Cl)c2)=N1	-2	3	14	4	?	-55*
CCCNC(=O)N1[C@H]2CC[C@@H]1C(C(=O)OC)=C(c1ccc(-c3ccccc3)c(F)c1)C2	-6	0	13	-5	?	11
O=[N+]([O-])c1ccc(NCc2ccccc2)c2nonc12	-2	593*	0	-59*	6%	-5
C=C1C(=O)OC2CC3(C)OC3CCC(C)=CC(OC(C)=O)C12 (stereo not given)	.	.	-10	.	.	-52*
COC(=O)C(O)(c1ccc(NC(=O)c2cccs2)cc1)C(F)(F)F (stereo not given)	-13	4	-16	-16	-5%	-62*
CCN1CCN(c2ncnc3ccc(Br)cc23)CC1	-3	4	-1	-5	1%	-66*
CN1CCC(N(C)c2nc(-c3ccc([N+](=O)[O-])cc3)nc3ccccc23)CC1	-3	37*	-13	-7	?	-27
Cc1cc([N+](=O)[O-])ccc1N	-4	5	1	-11	?	1
F/C(COc1ccc2c(c1)[nH]c1ccccc12)=C1/CN2CCC1CC2	.	.	-14	.	.	.
CC(C)(C)c1cc(C=C(C#N)C#N)cc(C(C)(C)C)c1O	-4	17	50*	-23	?	50
COc1cc(OC)c(OC)cc1CNCCc1ccc(F)cc1	-7	8	-18	7	-1%	0
COc1ccc(C(=O)C2CCCN(Cc3ccon3)C2)c(OC)c1 (stereo not given)	-2	1	-10	-3	?	-9
CCCCn1nnnc1C(c1cccs1)N1CCC2(CC1)C(=O)NCN2c1ccccc1 (stereo not given)	.	.	-10	.	.	-52*
COc1cccc(C(=O)C2CCCN(Cc3ccc4nonc4c3)C2)c1 (stereo not given)	0	2	-19	-9	?	-25
CC1=C(O)C(=O)C=C2C1=CC=C1C2(C)CCC2(C)C3CC(C)(C(=O)O)CCC3(C)CCC12C (stereo not given)	.	.	-5	.	.	-81*
COC(=O)[C@@H](N)CCCN/C(N)=N/[N+](=O)[O-]	.	.	-9	.	.	.
CCCCCCCCCC[N+](C)(C)CCCCCCCCCC	.	.	1	.	.	.
Cc1ccc2c(CN3CC=C(c4ccccc4)CC3)cc(=O)oc2c1C	0	1	40*	-14	?	-27

Assay outcomes as filed in PubChem BioAssay.
